Assay outcomes deposited in PubChem by several laboratories.
MEKK3 PB1 HTS = modulators (inhibitors or enhancers) of MEK5 binding to human MEKK3 PB1 domain; Q99759; hit rate 1.4% among 290,000; bead-based flow cytometry, Alexa488-MEK5 binding to MEKK3; actives lie on both sides; 0 = blocked by unlabeled MEK5, 100 = vehicle; binding response (% of control), % at 10 µM; AID 1529;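 active = binding response more than 3 SD above or below the average of its plate-row segment, actives on both sides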;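 also: Alexa488 bead fluorescence after subtracting the streptavidin-only scavenger bead signal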
MEKK2 WT-MEK5 = raises or lowers MEK5 binding to wildtype human MEKK2 PB1 domain | binding response (% of control), % at 10 µM | bead flow cytometry, Alexa488-MEK5 binding to MEKK2 WT; actives lie on both sides | hit rate 1.1% among 290,000 | Q9Y2U5; in the data active = binding response below about 67% or above about 130%
ABCB6 inh MLPCN = inhibitors of human ABC transporter ABCB6 | K562-ABCB6 porphyrin accumulation, flow cytometry, 1 h; hits give low values | fluorescence ratio to DMSO, % at 10 µM | hit rate 0.19% among 360,000 | AID 602162;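 active = fluorescence ratio to DMSO below 75%, the collection mean minus 3 SD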;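 also: signal is porphyrin accumulated inside mitochondria; 100% equals median channel fluorescence of DMSO control wells; lower ratio means ABCB6 inhibition with less porphyrin fluorescence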
CRFR2-BP antag = blocks CRF-induced signaling of the CRF-BP/CRF-R2 complex; hit rate 0.59% among 350,000; inhibition, % at 11.8 µM; HEK293 CRF-R2/CRF-BP, CRF-induced calcium fluorescence; AID 588475;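 active = inhibition of the ligand-induced calcium signal above about 50% at the single tested concentration, limit read from the data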
MEKK2mut PB1 HTS = signal of MEK5 binding to mutant human MEKK2 PB1 domain; bead flow cytometry, Alexa488-MEK5 binding to MEKK2 mutant; percent response, % at 10 µM; hit rate 0.35% among 290,000; in the data active = percent response above about 24%, passing the limit was not always enough
CRFBP-R2 agonist = CRF-BP/CRF-R2 complex agonism | AID 588473 | hit rate 0.46% among 350,000 | activation, % at 13.2 µM | HEK293 CRF-R2/CRF-BP, calcium dye fluorescence (FLIPR); percent of saturating CRF peptide response;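 active = activation of at least 50%, plus an integration ratio under a set limit after plate pattern correction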;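 also: plate controls were neutral control wells without compound for no effect and CRF at EC100 for full effect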
MEKK2wt confirm = raises or lowers MEK5 binding to wildtype human MEKK2, retest; shares compounds with MEKK3 PB1 HTS; bead flow cytometry, Alexa488-MEK5 binding to MEKK2 WT; actives lie on both sides; binding response (% of control), % at 10 µM; hit rate 2.4% among 5,900; AID 1892; in the data active = binding response below about 16% or above about 210%; inactive = in between
MEKK2mut-MEK5 = signal of MEK5 binding to mutant human MEKK2, retest; shares compounds with MEKK3 PB1 HTS; bead flow cytometry, Alexa488-MEK5 binding to MEKK2 mutant; AID 1893; hit rate 2% among 5,900; percent response, % at 10 µM; in the data active = percent response mostly above about 71%, no sharp cut-off; inactive = mostly below about 38%;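 also: higher means compound restores mutant binding toward wildtype level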
MEKK3 confirm = MEKK3-MEK5 PB1 inhibition, single concentration confirmation; shares compounds with MEKK3 PB1 HTS; bead flow cytometry, Alexa488-MEK5 binding to MEKK3; hits give low values; binding response (% of control), % at 10 µM; hit rate 1.8% among 5,900; AID 1894;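 active = binding response below 72% of control, or above a set upper limit, though filed actives all read lower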;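 also: 100% = DMSO only wells and 0% = binding blocked by excess unlabeled MEK5; lower values mean stronger disruption of MEK5 binding to MEKK3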
The depositor's hits bear a star; nt = no result shown; [ ] = dose if it differs, or a comment. Hits are enriched below; roughly 2.9% of the tested compounds scored in any of these assays.

SMILES | MEKK3 PB1 HTS | MEKK2 WT-MEK5 | ABCB6 inh MLPCN | CRFR2-BP antag | MEKK2mut PB1 HTS | CRFBP-R2 agonist | MEKK2wt confirm | MEKK2mut-MEK5 | MEKK3 confirm
Cc1cc(Cl)ccc1OC(C)C(=O)Nc1cccc(S(=O)(=O)N2CCOCC2)c1 (stereo not given) | nt | nt | 91 | -7 | nt | 0 | nt | nt | nt
COc1ccc(CNC(C)CCc2ccccc2)cc1 (stereo not given) | 107 | 113 | 99 | 2 | 9 | -2 | nt | nt | nt
Cc1ccc2c(c1)N(CC(=O)NC1CCCC(C)C1C)C(=O)c1cccnc1O2 (stereo not given) | 100 | 99 | 96 | -11 | -1 | -3 | nt | nt | nt
O=C(CSc1ccc2nnc(CCNC(=O)c3ccc(F)cc3)n2n1)NCC1CCCO1 (stereo not given) | 99 | 107 | 95 | 2 | 6 | -1 | nt | nt | nt
O=C(CCN1C(=O)NC2(CCCC2)C1=O)Nc1ccc(-c2nc3ccccc3s2)cc1 | nt | nt | 111 | -13 | nt | 3 | nt | nt | nt
CNC(=S)N1CCN(C(=O)C2CCCO2)CC1 (stereo not given) | 67*[inhibitor] | 94 | 92 | 17 | -2 | 0 | 102 | 0 | 103
CCCCCC(=O)Nc1cccc(C2=NOC3(C2)C[C@H](C(N)=O)N(C(=O)COc2ccc(Cl)cc2)C3)c1 (stereo not given in full) | 3.0*[inhibitor] | 6.0*[inhibitor] | 101 | 16 | -1 | 6 | 99 | -5 | 99
CCN(CC)CCN1c2ccccc2Sc2ccccc21 | 104 | 109 | 100 | -22 | 4 | 0 | nt | nt | nt
CC(=O)c1c(C)[nH]c(C(=O)OCC(=O)N2CCc3ccccc32)c1C | 2.0*[inhibitor] | 1.0*[inhibitor] | 95 | 0 | -41 | 2 | 106 | 2 | 101
Cc1c(C(=O)NCCc2ccccc2)oc2ccc(S(=O)(=O)N3CCOCC3)cc12 | 125* | 116 | 95 | -16 | 6 | 1 | 104 | 2 | 102
COc1ccccc1NC(=O)CN1CCN(CC(=O)Nc2ccc3c(c2)OCCO3)CC1 | 106 | 112 | 95 | -10 | 24* | -2 | 112 | 15 | 104
COc1ccc(OCCOC(=O)c2ccc(F)c(S(=O)(=O)N3CCOCC3)c2)cc1 | nt | nt | 96 | -2 | nt | -1 | nt | nt | nt
CCN1CCN(Cc2nnc(-c3ccc(C)cc3)o2)CC1 | 101 | 103 | 100 | -14 | 0 | 1 | nt | nt | nt
O=C(O)c1ccc(CP(=O)(c2ccccc2)c2ccccc2)cc1 | 122* | 123 | 97 | 14 | 11 | -1 | 105 | 5 | 105
Cn1cccc1C(=O)NC(=O)CSc1nnc(C2CC2)n1-c1ccccc1 | 127* | 122 | 99 | -8 | 8 | 0 | 93 | -4 | 95
COc1ccc(OC)c(NC(=O)c2cccc3c2C(=O)N(C2CCCCC2)C3)c1 | 100 | 93 | 101 | 6 | -1 | 0 | nt | nt | nt
Cc1cc(-c2nc(C)c(C(=O)NN)s2)no1 | 95 | 97 | 97 | -6 | -11 | 0 | nt | nt | nt
CC1CC(C)CN(CC(=O)NNC(=O)COc2ccc(Cl)cc2)C1 (stereo not given) | nt | nt | 99 | -9 | nt | 0 | nt | nt | nt
O=C(Nc1ccc(N2CCOCC2)c(C(=O)O)c1)c1ccco1 | 98 | 99 | nt | nt | 0 | nt | nt | nt | nt
CCCCNC(=S)Nc1ccc2nc(N3CCN(CC)CC3)cc(C)c2c1 | 111 | 139* | 96 | -11 | 27* | 0 | 144 | 30 | 109
CC(C)c1nnc(NC(=O)C2CCCN2C(=O)Nc2ccccc2F)s1 (stereo not given) | 151* | 129 | 101 | 11 | 7 | -5 | 100 | -3 | 100
Cc1nn(Cc2ccc(Cl)cc2)c(C)c1NC(=O)CSc1n[nH]c(C)c1[N+](=O)[O-] | 142* | 112 | 105 | 6 | 0 | 0 | 108 | 1 | 104
